# This is part of a sample that, as a whole, favours compounds with a hit. Of some 83,000 tested, about 20% had one in any assay.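 Percent growth is the endpoint: 0 to 100 indicates growth inhibition (40 means 60% inhibition), 0 means no net growth, and negative values indicate cell death.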 Values without a mark were called inactive. Calls of active or inactive are those of the source.
# Tested on: HCC-2998 colon
# Assay: NCI-60 one-dose screen, 48 h (100 = growth as untreated, 0 = no growth, -100 = all killed)
# Settings: 10 µM unless noted
# Description: Growth inhibition of the HCC-2998 human tumor cell line is measured as a screen for anti-cancer activity. Cells are grown in 96 well plates and exposed to the test compound for 48 hours. Compounds are tested at a single concentration, which is 10^-5 M for most compounds. The reported endpoint is percent growth (GI% or GIPRCNT), where numbers from 0 - 100% represent growth inhibition, and numbers from -100% - 0 represent cell death. For example, a value of 40 represents 60% growth inhibition. A value of 0 means no net growth occurred over the course of the experiment. A value of -40 indicates 40% of cells at the beginning of the experiment died by the end of the experiment. A value of -100 means all cells are dead at the end of the experiment.
# NCI-60 Human Tumor Cell Lines Screen was performed using the standard one-dose NCI protocol, which is described in more detail at https://dtp.cancer.gov/discovery_development/nci-60/default.htm.
# Compounds with GIPRCNT values below 10 were considered active. Activity score was based on GIPRCNT using the following formula: […]
# Score is 0 for GIPRCNT values of 100 or above, 50 for GIPRCNT values of 0, and 100 for GIPRCNT values of -100.
row,SMILES,growth
1,Cc1ccc(S(=O)(=O)Oc2ccc3sc4cccc(NCCN(C)C)c4c(=O)c3c2)cc1,-96.7% (active)
2,CCS/C(Nc1ccccc1)=C(\C#N)C(=O)Nc1ccc(OC)cc1,55.2%
3,O=C(Cn1nnc2ccccc21)N/N=C/c1c[nH]c2ccccc12,78.8%
4,O=c1ccc(=O)n(-c2nc(-c3ccc([N+](=O)[O-])cc3)cs2)[nH]1,106%
5,C=C1C(=O)O[C@H]2[C@H]1CC/C(COC(=O)c1cc3cc(Cl)ccc3[nH]1)=C\CC[C@@]1(C)O[C@@H]21,-70.5% (active)
6,C[C@]1(O)CC(=O)[C@]2(O)C3=C(C=C[C@]2(O)C1)C(=O)c1c(O)cccc1C3=O,94.7%
7,COc1cc(NC(=O)c2cncnc2Nc2ccc3c(ccn3Cc3ccccn3)c2)cc(OC)c1,67.8%
8,CCCCCCCC/C=C\CCCCCCCCOc1ccc(CC(=O)NCC[N+]2(C)CCOCC2)cc1,56.2%
9,CCNc1nc(O)c(/C=C2\C=Nc3ncccc32)s1,10.2%
10,CCOC(=O)c1c(C)c2c(n1Cc1ccccc1)CSCC2=O,17% [100 µM]
11,C=C(CNCCc1ccc(O)cc1)[C@@H]1CC[C@]2(CO)CC[C@]3(C)[C@H](CC[C@@H]4[C@@]5(C)CCC(=O)C(C)(C)[C@@H]5CC[C@]43C)[C@@H]12,17.3%
12,CC(C)(C)n1cc(-c2ccnc(NCCCNS(=O)(=O)c3ccc(C(F)(F)F)cc3)c2)c(-c2cccc(F)c2)n1,106%
13,COC(=O)C(Cc1ccccc1)NC(=O)c1ccc(NC(=O)c2[nH]c(C)c(Cl)c2Cl)c(OC(C)C)c1 (stereo not given),80.1%
14,CCOC(=O)c1c(C)nc2ccccc2c1/C=C/c1cccs1,79.4%
15,COc1cc(-c2nc3cc(Cl)c(Cl)cc3[nH]2)ccc1OCC(=O)N=Nc1c(O)[nH]c2ccc(Cl)cc12,-39.2% (active)
16,O=[N+]([O-])c1ccc(-c2cn3nc(-c4c[nH]c5ccccc45)sc3n2)cc1,86.1%
17,COC(=O)c1ccc(NC(=O)Nc2ccc(C(=O)OC)cc2)cc1,108%
18,CC(C)(C)c1cc(Cl)c(O)c(CNCCO)c1,104%
19,O=C(C1CCCCC1)[C@@H]1[C@]2(C(=O)NC3CCCCC32)[C@@H]2CCCN2[C@@]12C(=O)NC1CCC(Cl)CC12 (stereo not given in full),-84.8% [100 µM] (active)
20,CCN(CC)CCCN1C(=O)c2c(c(C)c3c(oc4ccc(OC)cc43)c2C)C1=O,105%

row,SMILES,growth
1,Cc1ccc(/C=C/C(=O)c2ccc(-n3cc(CN4CCN(c5cc6c(cc5F)c(=O)c(C(=O)O)cn6C5CC5)CC4)nn3)cc2)cc1,92.4%
2,CC(=O)c1sc2sc(C(C)=O)c(C)c2c1C,102%
3,N#CC1CCc2c(c(-c3ccc4nc(N)sc4c3)nc3ccc4[nH]ncc4c23)C1 (stereo not given),48.2%
4,CN(C)CCN1C(=O)c2cccc3c(/C=C/CN4C(=O)c5cccc6cccc(c56)C4=O)ccc(c23)C1=O,36.4%
5,C#CCNC(=O)[C@]1(C)CCC[C@@]2(C)[C@H]1CC=C1C=C(C(C)C)CC[C@@H]12,100%
6,CC(=O)ON1CCCC(P(=O)(OCCSC(=O)C(C)(C)C)OCCSC(=O)C(C)(C)C)C1=O (stereo not given),11%
7,Cc1ccc2c(=O)cc(C(=O)Nc3sc4c(c3C(=O)NCc3cccnc3)CCCC4)oc2c1C,106%
8,CC1(C)NCCC[C@]2(C)[C@H]3CC[C@H]4[C@H]5[C@H](C(=O)/C=C/c6cccnc6)CCC[C@]5(CO)CC[C@@]4(C)[C@]3(C)CC[C@@H]12,19.7%
9,COc1cccc(CNc2c3ccccc3nc3ccccc23)c1,39.3%
10,Oc1ccc(/C=C/c2ccc(O)cc2)cc1,96.4%
11,Cc1ccc(C(=O)c2ccc(CC(=O)N=Nc3c(O)[nH]c4ccc(Br)cc34)n2C)cc1,124%
12,FC(F)(F)c1ccc(Cn2cc(CSc3nc4ccccc4s3)nn2)cc1,104%
13,CN1CCN(Cc2ccc(NC(=O)c3cncc(C#Cc4cnc5ccc(Cl)nn45)c3)cc2C(F)(F)F)CC1,-24.4% (active)
14,COc1ccccc1N(C(C)=O)C1=C(Cl)C(=O)c2ccccc2C1=O,19.5%
15,O=C(/C=C/C12c3ccccc3C(c3ccccc31)C1C(=O)NC(=O)C12)c1ccc(Br)cc1 (stereo not given),95.3%
16,N#C/C(=C\c1cn(Cc2ccccc2)c2ccccc12)C(=O)Nc1ncc(Cc2ccccc2Cl)s1,58.4%
17,NS(=O)(=O)c1ccc(-c2cc(-c3nnc(SCC(=O)Nc4ccc(C(=O)/C=C/c5ccc(Cl)cc5)cc4)n3-c3ccccc3)c3ccccc3n2)cc1,105%
18,COc1cc(/C=C2\CN(S(=O)(=O)c3ccccc3)C/C(=C\c3cc(CN4CCCCC4)c(O)c(OC)c3)C2=O)cc(CN2CCCCC2)c1O,-68% (active)
19,CN1CCN(C(=O)C(C)(C)c2ccc(C(=O)Nc3cn4cc(-c5ccncc5)ccc4n3)cc2)CC1,13.9%
20,COc1ccc(C[n+]2c3ccccc3n3c4ccc(N)cc4ccc32)c(OC)c1OC,67.9%

# — PubChem BioAssay (NCI)
